Reference: publication PMC8769072, “Proteome‐scale mapping of binding sites in the unstructured regions of the human proteome” (Molecular Systems Biology, 2022)

Legend:
[1] = biological target: USP7 53-206, Q93009
[2] = biological target: VASP 1-114, P50552
Chain of VASP 1-114, P50552 (P50552 1-114): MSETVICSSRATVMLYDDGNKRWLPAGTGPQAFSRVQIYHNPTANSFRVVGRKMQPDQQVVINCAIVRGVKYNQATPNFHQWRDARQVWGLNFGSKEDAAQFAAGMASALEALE

Chain of USP7 53-206, Q93009 (Q93009 53-206): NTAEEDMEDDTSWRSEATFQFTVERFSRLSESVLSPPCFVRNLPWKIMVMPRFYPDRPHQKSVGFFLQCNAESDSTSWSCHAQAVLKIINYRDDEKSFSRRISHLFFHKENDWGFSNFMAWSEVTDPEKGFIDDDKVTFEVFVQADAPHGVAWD

Binder	selected by phage display [1]	selected by phage display [2]
AASTSVTAGWGDVASS [HIPK2, Q9H2X6]	confidence 2 (active)	–
DVVLQSFPPLPSAEIL [KIF23, Q02241]	–	confidence 2 (active)
MAWPKLPAPWLLLATW [ILDR1, Q86SU0]	–	confidence 2 (active)
SAMSVPGMSTGTVLGA [ARNTL2, Q8WYA1]	confidence 2 (active)	–
FPPPPLPDSAIFLPPS [INPPL1, O15357]	–	confidence 3 (active)
TVITSVSSASSSSTVL [KLF12, Q9Y4X4]	confidence 4 (active)	–
ASSSSPSLSGTSYSFS [IPCEF1, Q8WWN9]	confidence 4 (active)	–
GSSGSQEQLVSIASSS [PER3, P56645]	confidence 3 (active)	–
MPSSSHGSMGGYNHSV [SS18, Q15532]	confidence 2 (active)	–
LPSTSGSEGVPFRTVS [EPHA2, P29317]	confidence 2 (active)	–
SIAQPSTSSLHSHSSL [TCF7L2, Q9NQB0]	confidence 3 (active)	–
SSSSPSPPPLSAISSV [PRDM2, Q13029]	confidence 2 (active)	–
WPDPPDLPTVDPISSS [MRPL43, Q8N983]	–	confidence 4 (active)
ASSSLTVTDSTLWSQS [MAGEA8, P43361]	confidence 3 (active)	–
VYSMDDFPPPPPHTVA [SHROOM3, Q8TF72]	–	confidence 4 (active)
VPANGEMSSSHSAQSM [TP73, O15350]	confidence 3 (active)	–
DFPPPPPDLEQLRLTD [VCL, P18206]	–	confidence 2 (active)
SQVTGMSLQIPSSSTG [MAMLD1, Q13495]	confidence 3 (active)	–
EAFPPPPHFSFPAPLS [SBNO2, Q9Y2G9]	–	confidence 2 (active)
GPSSSTTTTTTTTEQP [MAP3K1, Q13233]	confidence 3 (active)	–
STMPESPSSSTTATTT [SP4, Q02446]	confidence 3 (active)	–

Binder	selected by phage display [1]	selected by phage display [2]
MDTEPNPGTSSVSTTT [PHC3, Q8NDX5]	confidence 2 (active)	–
VSAPGRSIEASVDVPA [AHNAK2, Q8IVF2]	confidence 2 (active)	–
LAGPSLSSSSFSPSSS [ZFP36, P26651]	confidence 2 (active)	–
DRASSSSGTIVQEAYG [SYNE2, Q8WXH0]	confidence 2 (active)	–
SGMVTNSVPTASSSVL [SALL1, Q9NSC2]	confidence 4 (active)	–
LVPPALDLSWIWPAPP [C1orf159, Q96HA4]	–	confidence 3 (active)
EHAEIARWGQTLPTTS [SPTBN4, Q9H254]	confidence 2 (active)	–
MSVSSISSAGSSVASA [MARK1, Q9P0L2]	confidence 3 (active)	–
DVPSVSDHSQQVVDSG [KAT6A, Q92794]	confidence 3 (active)	–
GDLQTWFFPPPPAGSV [TEX44, Q53QW1]	–	confidence 2 (active)
PAKIETDYWPAPPSLA [DMTN, Q08495]	–	confidence 2 (active)
PVQSPLATAASASTSV [PROSER1, Q86XN7]	confidence 3 (active)	–
SASSSASSSASSSSVV [MEX3B, Q6ZN04]	confidence 4 (active)	–
AMPAPTPSSSPVPTLS [NXF1, Q9UBU9]	confidence 2 (active)	–
PLTASSEQTAASSSSS [WBP1, Q96G27]	confidence 2 (active)	–
SPVFPPPPPEALIPFA [NHSL1, Q5SYE7]	–	confidence 3 (active)
PGSNSTGSEVASMSSQ [ISL1, P61371]	confidence 3 (active)	–
LLNFPPPLPALYELWE [LBR, Q14739]	–	confidence 2 (active)
LWPDPPHFLYWSGFLG [PAX1, P15863]	–	confidence 2 (active)
FPAPPSHWLFGHIQEL [CYP4A11, Q02928]	–	confidence 2 (active)
SFGINVATPGSSTTTG [POM121, Q96HA1]	confidence 3 (active)	–

Binder	selected by phage display [1]	selected by phage display [2]
ALSDSPSNSSYVETPR [TUBGCP5, Q96RT8]	confidence 3 (active)	–
TVPSHSSHATAVTTSN [SAP130, Q9H0E3]	confidence 4 (active)	–
TDSIHSAHSSHSLSRD [UNC13B, O14795]	confidence 2 (active)	–
FPPPPPETELPLPPIE [RAPH1, Q70E73]	–	confidence 3 (active)
ASGSSVPSSPVSESVL [GRM1, Q13255]	confidence 4 (active)	–
HVSNDASSSVAESSSP [KIAA0408, Q6ZU52]	confidence 3 (active)	–
SLQNQQNAHTSRMLQV [GPR179, Q6PRD1]	confidence 2 (active)	–
SGSVQTSSPPQLETVR [ARAP2, Q8WZ64]	confidence 2 (active)	–
MPIVMARDLEETASSS [TTLL5, Q6EMB2]	confidence 3 (active)	–
TVDANGVVSLVGGPSV [SCN1A, P35498]	confidence 3 (active)	–
QSHLATAGSTSSHSLQ [ESR1, P03372]	confidence 3 (active)	–
SSVPTTINTIGTSTST [SAMD4A, Q9UPU9]	confidence 2 (active)	–
SSSAASTSSSSSAVAS [TRIP12, Q14669]	confidence 2 (active)	–
GISDGPSVSALTNGFD [PARN, O95453]	confidence 3 (active)	–
AYEGPSTSVVPTPDEG [MAGEE1, Q9HCI5]	confidence 4 (active)	–
SMADFPPPEEAFFSVA [KIAA1522, Q9P206]	–	confidence 2 (active)
DASSQTRMVHASASTS [BSN, Q9UPA5]	confidence 3 (active)	–
QGELLEAPSSSSAPLP [RNF135, Q8IUD6]	confidence 2 (active)	–
VALEHERAAAAGSSSS [ABHD12, Q8N2K0]	confidence 3 (active)	–
IPSEEWPNPPTLQEAG [FAF2, Q96CS3]	–	confidence 4 (active)
